Reference: the supplement of paper PMC11417369
Whole data set: some 25,000 sequences, median “ln(normalized median fluorescence intensity)” near 7.1, cut for the highest 2% near 10. The full list was thinned out, with the highest values kept by preference.

Tested on: PfSIP2 AP2 domain 1 (GST-tagged)
Assay: gcPBM binding intensity (ln(normalized median fluorescence intensity)); higher = stronger DNA binding
Method in brief: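 GST-fused DNA-binding domains of P. falciparum, expressed in E. coli, were applied at about 25 μg on average for 1 h to an Agilent 4 × 180k array of primer-extended double-stranded 36-bp intergenic genomic probes and negative controls. Binding intensity is the highest Masliner-normalised natural-log median intensity across replicate spots of either probe orientation, measured with Alexa488 anti-GST antibody and a 488 nm scan.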

Sequence | gcPBM binding intensity (ln)
TTTTATAAATACACACGTACGTGTGCATAACGTTTT [XGTACX_site3199] | 7.21
AAATGAACAAGTGGCACACACACATTCTAACTAATT [CACACA_site3203] | 6.93
TGTTATTATAACATTTTTTTCAAAATAGCTTTAGAA [CACACA_negctrl_site266] | 6.77
TATTGTTACTTTATATGTACTAATTAAACATATACA [XGTACX_site6363] | 7.24
AAAAAAAAAAAAAATAGTACAATACCCAAATATAAC [XGTACX_site6684] | 7.3
AATGATATATTTAAATGTACACATGAAATATAATAT [XGTACX_site2678] | 7.06
ATAAAAAAAAAATAATGTACTTATATATATATATAT [XGTACX_site8282] | 9.32
CTACCTTTAATATATACACACACATAAAAAAAATAT [CACACA_site8548] | 7.44
TATTATTATTTTATGGTGCAAAAAAAAAAAAAAAAA | 10.6
TCATTTTAAATATGTGTGCACGTTATAATTTACACA | 9.54
TGCATAATTAAAAATGGTACACTGTATTTATAATAT [XGTACX_site1575] | 7.13
TATATAACCGAGTGCACACACAAAAAAAAAGTGAAC [CACACA_site6806] | 11.1
TTAAAAATAAATTCATGTACATAATATATATATATA [XGTACX_site7908] | 9.25
CATATAAAAATATATGCACACAAATAAAAAATTATA [CACACA_site9210] | 7.29
ATGCGTTAATCTATATATATTATGTATAGATTTTCA [CACACA_negctrl_site1650] | 6.81
GTTATAATTGAACTAGTGCATAAATATATTTTAATT [GTGCAC_site9851] | 9.01
CTTCTGGACAGGAATGCACACATTTTTTTTTCTTTT [CACACA_site1807] | 7
AAAAAAAAAAAAAAAGTGCACAGTCGTTTTAAAAAA [GTGCAC_site9848] | 10.7
TATTATTAATATGTATGGTTGTAATCTGTGTCTCCT [TGCATGCA_negctrl_site190] | 7.12
GGAAAATACATTCCAGTGCATTAATTTATTCAACGT | 8.59
CAATAGTTCTTATGGGTGCAAACCACATATATATAA [GTGCAC_site9606] | 11.3
TTGTTCTTTTGAAAGGTGCAAAAGAAAAATAATTAA | 11.2
TATTAAATATATATTACATGCAAAAAAAAAAAACAA [TGCATGCA_site705] | 7.13
ATATATATTAATTTTGTGCACAAATGGAAATGTTTG [GTGCAC_site9971] | 8.34
ATATGTTATATAAATATATATATATATATATATATA [TGCATGCA_negctrl_site594] | 9.55
TGTTTTTCATAGTGCACACATAACCAAAAATAGTAT [CACACA_site3150] | 10.8
AAAAAAAAAAAAAGCACACATATAAATATGAATAAA [CACACA_site1393] | 7.18
